Results on 101 compounds are retold here after ChEMBL document CHEMBL4888484, “Replenishing the malaria drug discovery pipeline: Screening and hit evaluation of the MMV Hit Generation Library 1 (HGL1) against asexual blood stage Plasmodium falciparum ,using a nano luciferase reporter read-out” (2022).

Hit rate of the full screen: of about 4,800 compounds, about 420 (8.8%) showed an effect of 50% or more. The sample holds strong results, similar compounds and a random draw of the others, so the mix is not that of the screen.

For this assay, the system named is Plasmodium falciparum. The experiment in a line: Confirmatory screen in NF54 nanoGlo assay, in single point, at 2uM, 72h. Type of assay: functional, Erythrocyte. The following applies: timepoint 72 hour.
The term % Inhibition denotes the relative decrease from the control value, in per cent. `Cn1nc(C(=O)Nc2nnc[nH]2)ccc1=O`: the “% Inhibition” value is on record as 4%.

With `Cc1ccccc1CNC(=O)[C@H]1CCCN(c2nc3cccnc3n(Cc3ccccc3)c2=O)C1`, the “% Inhibition” value is -6%.

In the case of `C[N+]12CCCCC1C(OC(=O)C1(c3ccccc3)CCCC1)CCC2` (stereo unspecified), the “% Inhibition” value worked out at 96%.

In the case of `CC(CNC(=O)NCC(O)C1CC1)c1ccc(F)c(F)c1` (stereo unspecified), the “% Inhibition” value was 3%.

Consider `CN(C(=O)c1ccccc1Br)C(C)(C)C`, for which the “% Inhibition” value is -10%.

As for `Cc1nn(C)c(Oc2cccc(F)c2)c1NC(=O)CC(C)C`, the “% Inhibition” value is 8%.

As for `COc1ccc(-c2cc3c(N4CCN(C)CC4)nccn3n2)cc1OC`, the “% Inhibition” value is 1%.

Regarding `CCOC(=O)c1ncn(C2CCCCC2)c1N`, the “% Inhibition” value is recorded as 1%.

As for `Cn1n[n+](CC(=O)Nc2ccccc2Cl)c2ccccc21`, the “% Inhibition” value stood at -5%.

In the case of `CCCN1C(=O)c2ccccc2N2C(=O)CC[C@@]12C(=O)Nc1ccccc1`, the “% Inhibition” value was 91%.

Regarding `CC(C)(C)OC(=O)NC1CCN(c2ncc(C(=O)NCc3ccc(F)c(Cl)c3)c(N)n2)CC1`, the “% Inhibition” value is -17%.

For the compound `Cn1ccc(NC(=O)c2n[nH]c3ccccc23)n1`, the “% Inhibition” value is recorded as -12%.

For the compound `OC1CCC(Nc2cncc(-n3cccn3)n2)CC1` (stereo unspecified), the “% Inhibition” value is -2%.

On to `COc1cccc(C(=O)Nc2noc(-c3cccc(OC)c3)c2-c2ccc(Cl)cc2)c1`, for which the “% Inhibition” value is recorded as -11%.

As to `Cc1cc(NC(=O)c2ccccn2)n(-c2nc3ccccc3o2)n1`, the “% Inhibition” value was 88%.

Turning to `CCn1cnnc1C1CCN([C@@H](C)C(=O)Nc2ccccc2C)CC1`, the “% Inhibition” value is reported as -7%.

As for `O=C(Nc1ccc(-c2nc3cnccc3o2)c(Cl)c1)c1sc2ccccc2c1Cl`, the “% Inhibition” value is -5%.

Turning to `Cc1ccc([C@@H]2CC(=O)Nc3nc(N4CCN(CCO)CC4)nc(O)c32)cc1`, the “% Inhibition” value is recorded as 2%.

As for `CC1(C)C2CCC13CS(=O)(=O)N=C3C2` (stereo unspecified), the “% Inhibition” value is 3%.

Regarding `Cc1cccnc1NC(=O)OC(C)(C)C`, the “% Inhibition” value was 0%.

As to `C[C@H]1CNCCN1C(=O)c1coc2ccccc12`, the “% Inhibition” value worked out at -4%.

On to `Cn1cccc1CNCc1ccncc1`, for which the “% Inhibition” value was 0%.

Regarding `Cc1ccc(NC(=O)c2cc3nccc(-c4ccc(F)cc4)n3n2)nc1`, the “% Inhibition” value was -7%.

Turning to `CC(C)CC[C@@H](CCNCCN(C)C)c1ccc(Cl)cc1`, the “% Inhibition” value was 96%.

On to `O=C(c1ccccc1OCC1CC1)N1CC(O)C1`, for which the “% Inhibition” value was -5%.

As for `CC(=O)Nc1ccc(-c2cn3c4ccccc4ccc3[n+]2C)cc1`, the “% Inhibition” value was 76%.

Turning to `CC(=O)N1CCC(Nc2ccc3c(c2)CCC(=O)N3)CC1`, the “% Inhibition” value is reported as -17%.

As to `O=C(Cc1ccc(Cl)cn1)Nc1ccnn1[C@H]1CCCc2ccccc21`, the “% Inhibition” value is -10%.

On to `Cc1ccccc1CNC(=O)[C@H]1CCCN(c2nc3ccccc3[nH]c2=O)C1`, for which the “% Inhibition” value was found to be -1%.

Take `CCn1nc(C)c(CN(C)C(=O)c2nn3cccnc3c2Cl)c1C`: the “% Inhibition” value is on record as -2%.

As for `Cc1ccc(C(=O)N[C@@H](C)CCc2ccccc2)cc1S(=O)(=O)N1CCN(C)CC1`, the “% Inhibition” value amounted to -20%.

Regarding `COc1cc(NC(=O)N[C@@H](C)C(=O)N2CCc3ccccc32)cc(OC)c1`, the “% Inhibition” value is listed as 4%.

On to `Cc1ccc(-n2nc(C)cc2NC(=O)CN2CCCN(c3ccc(C(F)(F)F)cn3)CC2)cc1`, for which the “% Inhibition” value stood at 6%.

Take `Cc1ccccc1C(=O)N(Cc1cccc(F)c1)c1ccc(CC(=O)NCCN2CCCCC2)cc1`: the “% Inhibition” value is reported as 44%.

Consider `COc1ccc(CNC(=O)N2C[C@H](C)OC3(CCCCC3)C2)cc1OC(F)F`, for which the “% Inhibition” value is reported as -8%.

For the compound `CC(=O)Nc1ccc(C)cc1S(=O)(=O)N1CC=C(c2c(C)n(Cc3ccccc3C)c3ccccc23)CC1`, the “% Inhibition” value is given as 91%.

As for `Cc1cc2c(cc1C)[C@H](C(=O)Nc1cc(C(N)=O)ccc1Cl)CO2`, the “% Inhibition” value amounted to -1%.

`CC[n+]1c(/C=C/N(C)c2ccccc2)oc2ccc(-c3ccccc3)cc21`: the “% Inhibition” value came to 89%.

Regarding `COc1cc(C)cc(C)c1S(=O)(=O)N(C)Cc1nnc[nH]1`, the “% Inhibition” value stood at 4%.

Turning to `Cc1cccc(-c2nc3nc(C)c(CC(=O)N4CCCCC4)c(C)n3n2)c1`, the “% Inhibition” value is 1%.

As for `O=C(NC[C@H]1CCCO1)N1CCN(c2nccs2)C(=O)C1`, the “% Inhibition” value was 1%.

`CC(C)c1ccc(-c2n[nH]nc2C(=O)c2ccccc2N)cc1`: the “% Inhibition” value is recorded as -1%.

On to `Cc1nnc(Cn2ncnc2-c2ccccc2Cl)o1`, for which the “% Inhibition” value is -3%.

For the compound `Cc1cc(N2C[C@H]3CC[C@@H](C2)[C@H]3N(C)C)nc(Nc2cccc(O)c2)n1`, the “% Inhibition” value is 44%.

For the compound `COCCN(CC1CN(Cc2cccs2)CC1c1cccc(F)c1)C(=O)C(C)C` (stereo unspecified), the “% Inhibition” value is listed as -3%.

As for `CCCC1(c2ccncc2)CC(C)OC1=O` (stereo unspecified), the “% Inhibition” value is recorded as -1%.

Regarding `COc1ccc2[nH]c3c(c2c1)CC(C(=O)O)NC3c1ccc(OC)c(CN2CCN(c3ccccc3F)CC2)c1` (stereo unspecified), the “% Inhibition” value turned out to be 76%.

For `O=C(Cn1ccnc1)N1CCCCCC1CC(O)c1ccccc1` (stereo unspecified), the “% Inhibition” value is 0%.

In the case of `O=S(=O)(Nc1cccc(-c2nnc3n2CCC3)c1)c1ccc2c(c1)OCCCO2`, the “% Inhibition” value is listed as -12%.

As for `Cc1ccc(C2=C[C@@H](c3ccc(Cl)cc3)n3nc(NC(=O)c4ccccc4)nc3N2)cc1`, the “% Inhibition” value was 94%.

For `O=C(CCn1ncc2c(Cl)cccc21)NCC1CCCC1`, the “% Inhibition” value was -9%.

Regarding `CCn1nccc1CN(C)C(=O)c1cc(C)c(C)s1`, the “% Inhibition” value is 5%.

Consider `Cc1nn(C)cc1[C@@H]1CC(=O)Nc2c1cnn2C(C)(C)C`, for which the “% Inhibition” value is reported as -14%.

`Cc1ccc([C@@H]2C=C(C(=O)O)Nc3c(C(N)=O)nnn32)cc1`: the “% Inhibition” value is -14%.

With `O=C(Nc1ccccc1-c1nnc[nH]1)c1ccc(F)c(Cl)c1`, the “% Inhibition” value is listed as -3%.

In the case of `c1cc(CN2CCN(C3CCCCCC3)CC2)ccn1`, the “% Inhibition” value is reported as -18%.

As for `COc1ccc(OC)c([C@H](C)NC(=O)N2CCS(=O)(=O)CC2)c1`, the “% Inhibition” value is -3%.

With `COC(=O)Nc1nc(-c2ccccc2)c(-c2nc3ccccc3c(=O)n2-c2ccc(OC)cc2)s1`, the “% Inhibition” value is on record as 5%.

In the case of `CC(C)c1nc(O)cc(CN2CCCCC2)n1`, the “% Inhibition” value was -8%.

Regarding `Clc1ccc(-c2onc3c2CCCC3)cc1`, the “% Inhibition” value is reported as 2%.

With `O=C(NCc1ccccc1)c1cnn2c3c(cnc12)CCCCCC3`, the “% Inhibition” value was 2%.

For the compound `Cc1cc(-n2c(C)cc(C(=O)Cn3c(C(F)(F)F)ccc(C(N)=O)c3=O)c2C)no1`, the “% Inhibition” value was 25%.

Consider `O=C(NC[C@H](O)c1ccc(Cl)s1)c1ccsc1`, for which the “% Inhibition” value is 1%.

As to `C=CCC(N)(CC=C)c1ccc(C)cc1`, the “% Inhibition” value is on record as -6%.

Consider `COc1ccc(N2CCN(Cc3cc(-c4ccc(Cl)cc4)no3)CC2)cc1`, for which the “% Inhibition” value is on record as -22%.

For `COc1ccc(-c2nn3c(Cc4ccccn4)nnc3s2)cc1OC`, the “% Inhibition” value came out at 4%.

For the compound `C=CCNC(=O)c1cc(Br)cc(Br)c1OC`, the “% Inhibition” value is 6%.

`COc1cccc(-c2nc(C)c(C(=O)Nc3nc(C(C)C)n[nH]3)s2)c1`: the “% Inhibition” value amounted to 74%.

As for `CC(C)(C)OC(=O)Nc1cccc(N)n1`, the “% Inhibition” value stood at 1%.

As for `Cn1cc(CN2CCC(C(=O)NCCCN3CCCCC3)CC2)c2cc(Cl)ccc21`, the “% Inhibition” value is on record as -7%.

In the case of `O=C(Nc1ccc(F)c(Cl)c1)c1ccn(COc2ccccc2Cl)n1`, the “% Inhibition” value is given as -6%.

In the case of `Cc1ccc(S(=O)(=O)N2CCN(C(=O)N3CCOCC3)[C@@H]2C)cc1`, the “% Inhibition” value was found to be -8%.

`CC(O)CC(C)(C)CNC1CCCc2occc21` (stereo unspecified): the “% Inhibition” value was found to be -12%.

With `COc1ccc(CC[C@](C)(O)c2cc(C(N)=O)no2)cc1`, the “% Inhibition” value was determined as -9%.

For the compound `COc1ncccc1CNC(=O)[C@@H]1CCN(c2cc(C)cc(C)c2)C1=O`, the “% Inhibition” value turned out to be 3%.

Regarding `CC(C)C(=O)NCC(=O)Nc1ccc(C(F)(F)F)cc1`, the “% Inhibition” value turned out to be -15%.

Consider `COc1cccc(-c2cc(C(=O)N3CCCN(C(=O)c4cc(-c5cccc(OC)c5)nc5ccccc45)CC3)c3ccccc3n2)c1`, for which the “% Inhibition” value is -1%.

With `O=c1cc(COc2ccc(F)c(F)c2)nc2sccn12`, the “% Inhibition” value is 3%.

In the case of `Cn1c(=O)c2ccnn2c2ccc(C(=O)NC3CCN(Cc4ccccc4)CC3)cc21`, the “% Inhibition” value was 23%.

For the compound `Cc1noc(C)c1CN1CCCN(C(=O)c2n[nH]c3ccccc23)CC1`, the “% Inhibition” value is 0%.

Turning to `COc1ccc(OC)c(S(=O)(=O)N2C[C@H]3CCCC(=O)N[C@H]3C2)c1`, the “% Inhibition” value was -4%.

`CCn1cc(C(=O)O)c(=O)c2cc(F)c(N3CCN(S(=O)(=O)c4ccccc4)CC3)cc21`: the “% Inhibition” value is -10%.

As to `CCCn1c(C)cnc1C1CN(S(=O)(=O)c2ccc(C)c(F)c2)C1`, the “% Inhibition” value is -6%.

Consider `CC(Oc1ccc2c(c1)C(c1ccccc1)N(Cc1ccccc1F)CC2)C(=O)NC1CC1` (stereo unspecified), for which the “% Inhibition” value stood at 56%.

On to `COc1ccc(-c2nccn3cc(C(=O)NCCN(C)C4CCCCC4)nc23)cc1`, for which the “% Inhibition” value was 6%.

In the case of `Cc1cc(C)n(C(=O)CNC(=O)c2ccccn2)n1`, the “% Inhibition” value was 2%.

Turning to `Cc1cc([C@H](Nc2ccccn2)c2cccnc2)c(NC(=O)c2ccccc2)s1`, the “% Inhibition” value is recorded as 2%.

On to `CCc1cccc(NC(=O)N2CCN(C3=CC4=NC[C@H](C)N4C=N3)CC2)c1`, for which the “% Inhibition” value amounted to 46%.

Turning to `CCOC(=O)c1ccc(N2CCN(Cc3ccccc3)CC2)c(NC(=O)COc2ccc(Cl)cc2C)c1`, the “% Inhibition” value is given as -4%.

With `COC(=O)COc1nonc1-c1ccccc1`, the “% Inhibition” value is recorded as 7%.

For the compound `C#CCN(C(=O)c1cnn(CC(C)C)c1C(F)F)c1nccs1`, the “% Inhibition” value was -1%.

Consider `CCC[N+]1(CC#C[C@@](O)(c2ccccc2)C(C)(CC)CC)CCCCC1`, for which the “% Inhibition” value was 48%.

Regarding `Cc1cccc(NS(=O)(=O)c2ccc3c(c2)Cc2cc(S(=O)(=O)Nc4cccc(C)c4)ccc2-3)c1`, the “% Inhibition” value is listed as 10%.

Regarding `CCn1c(C)c(C)c2cc(C(=O)Nc3cccc(S(=O)(=O)N4CCOCC4)c3)ccc21`, the “% Inhibition” value is given as 0%.

In the case of `CC(=O)c1cccc(NC(=O)[C@@]23CCC(=O)N2c2ccccc2C(=O)N3C)c1`, the “% Inhibition” value is recorded as 76%.

Consider `O=C(NCCc1nnc[nH]1)C1(Cc2ccccc2)CC2CCC1C2` (stereo unspecified), for which the “% Inhibition” value is -9%.

`Cc1ccc(CNC2CCN(C)CC2)c(OCc2ccco2)c1`: the “% Inhibition” value is listed as -3%.

As for `Cc1ccc(C)c(C(=O)CN2Cc3ccccc3C2=N)c1`, the “% Inhibition” value came to 0%.

For `C[C@H]1CCc2c(cnc3c(C(=O)NC4CC4)cnn23)C1`, the “% Inhibition” value is -8%.

In the case of `COc1cc2c(cc1OC)[C@@H](NC(=O)c1cnc(C3(C)OCCO3)s1)CCCC2`, the “% Inhibition” value is 50%.

`Cc1nn(C)c(C)c1S(=O)(=O)N1CC[C@]2(CCN(c3cccnc3)C2)C1`: the “% Inhibition” value is 1%.
